From PubChem BioAssay (NCI)
The panel holds about 83,000 compounds, 20% with a hit somewhere; the sample as a whole holds those more often.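 Results are percent growth after 48 hours of single-concentration exposure. 100 means growth as in untreated cells, lower positive values show inhibition; negative values down to -100 show cell death.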 Unmarked numbers belong to inactive results. Calls of active or inactive are those of the source. How the source made its calls: active means growth percent below 10; inactive means the rest.

Experiments:
Test in all cases: NCI-60 one-dose screen, 48 h (100 = growth as untreated, 0 = no growth, -100 = all killed)
Details in all cases: 10 µM unless noted
[1] = tested on: BT-549 breast
[2] = tested on: MDA-MB-435 melanoma
[3] = tested on: SW-620 colon
[4] = tested on: MCF7 breast
[5] = tested on: HCT-116 colon
[6] = tested on: KM12 colon
[7] = tested on: HCC-2998 colon

SMILES	growth [1]	growth [2]	growth [3]	growth [4]	growth [5]	growth [6]	growth [7]
COc1cc2c(C#N)n3c(c2cc1OC)C(=O)C(c1ccccc1)Oc1ccccc1-3 (stereo not drawn)	-7.13% (active)	55.5%	87.6%	93.9%	27.9%	23.4%	
CCC[C@H](N[C@@H](C)C(=O)N1[C@H](C(=O)O)C[C@@H]2CCCC[C@@H]21)C(=O)OCC	113%	112%	114%		106%	104%	103%
COc1c(C)c2c(c(O)c1C/C=C(\C)CCC(=O)OCCN1CCOCC1)C(=O)OC2	40.4%	26.2%	19.6%		14%	27.8%	18.1%
CN(C)c1ccc(/C=C\c2ccnc3ccccc23)cc1	-0.99% (active)	33.6%	87.7%	39.1%	62.6%	55.8%	
CCC1(c2ccccc2)Oc2ccccc2-n2c(C#N)c3ccccc3c2C1=O (stereo not drawn)	104%	106%	107%	85.1%	86.7%	102%	
CCCCN(CCCC)CCCOC(=O)c1ccc(N)cc1	82.4%	-3.25% (active)	74.6%		58.4%	103%	87.6%
O=C(OCCBr)c1ccc(Cl)c([N+](=O)[O-])c1	107%		103%	44.7%	92.4%	63.1%	42.9%
CC(C)(C)c1ccc(C(O)CCCN2CCC(C(O)(c3ccccc3)c3ccccc3)CC2)cc1 (stereo not drawn)	42.1%	-93.2% (active)	-77.1% (active)		-100% (active)	-73.5% (active)	-90.1% (active)
CCCCc1nc(Cl)c(CO)n1Cc1ccc(-c2ccccc2-c2nn[nH]n2)cc1	106%	96.5%	103%		102%	103%	104%
CCCCCCC(C)(O)c1ccccc1 (stereo not drawn)		106%	107%	97.4%	109%	107%	102%
CCN(CC)c1ccc(C(O)C2=CC(=O)c3ccccc3C2=O)cc1 (stereo not drawn)	23.6%		-42.7% (active)	9.53% (active)	-9.43% (active)	1.59% (active)	-60.5% (active)
Nc1c2ccccc2nc2ccccc12 (tested in a mixture with another compound)	57.3%	18.6%	15.6%		13.6%	23%	28.7%
CO[C@H]1CC(O[C@@H]2/C(C)=C/C[C@@H]3C[C@@H](C[C@]4(CC[C@H](C)[C@@H](C5CCCCC5)O4)O3)OC(=O)[C@@H]3C=C(C)/C(=N/O)[C@H]4OC/C(=C\C=C\[C@@H]2C)[C@]43O)O[C@@H](C)C1O (stereo partly drawn)	-88.3% (active)	-86.1% (active)	-73.2% (active)		-95.6% (active)	-88.8% (active)	-78.1% (active)
C[n+]1c2ccccc2c(NC2CCNCC2)c2[nH]c3ccccc3c21		30.9%	16.1%	1.07% (active)	4.09% (active)	-11.4% (active)	-7.7% (active)
NC(=O)c1ncn([C@@H]2O[C@H](CO)[C@@H](O)[C@H]2O)n1	105%	101%	71.5%		89.6%	100%	87.6%
O=C(OC[C@H]1O[C@H](OC(=O)c2cc(O)c(O)c(OC(=O)c3cc(O)c(O)c(O)c3)c2)[C@H](OC(=O)c2cc(O)c(O)c(OC(=O)c3cc(O)c(O)c(O)c3)c2)[C@@H](OC(=O)c2cc(O)c(O)c(OC(=O)c3cc(O)c(O)c(O)c3)c2)[C@@H]1OC(=O)c1cc(O)c(O)c(OC(=O)c2cc(O)c(O)c(O)c2)c1)c1cc(O)c(O)c(OC(=O)c2cc(O)c(O)c(O)c2)c1	47.4%	8.23% (active)	47.5%		11.5%	21.8%	1.77% (active)
CC(C)c1nc(N(C)S(C)(=O)=O)nc(-c2ccc(F)cc2)c1/C=C/[C@@H](O)C[C@@H](O)CC(=O)O	103%	109%	107%		98.2%	95.8%	97.5%

SMILES	growth [1]	growth [2]	growth [3]	growth [4]	growth [5]	growth [6]	growth [7]
C=CC1=C(C(=O)O)N2C(=O)[C@@H](NC(=O)/C(=N\O)c3csc(N)n3)[C@H]2SC1 (stereo in doubt)	118%	109%	106%		105%	112%	105%
COC(=O)c1ccc2c(c1)nc(-c1ccc(O)c(OC)c1)n2-c1cc(C(C)(C)C)[nH]n1	108%		104%	83.6%	93.5%	96.9%	115%
CC(C)(C)c1cc(O)c(O)c(C(C)(C)C)c1	61.2%		19.3%	36.3%	15.8%	48.1%	59.5%
CN(CCOc1ccc(CC2SC(=O)NC2=O)cc1)c1ccccn1 (stereo not drawn)	104%	98.3%	102%		103%	96.3%	112%
NC(N)=NN=c1c(=O)c2ccccc2c1=O	92.3%	12.7%	-67% (active)		-37.8% (active)	73.8%	112%
Cc1ccsc1/C=C/C1=NCCCN1C	102%	103%	105%		103%	114%	102%
O=C(NCCCO)c1cc(Cl)ccc1O	19.2%		23.1%	18.9%	10.9%	14.5%	21.4%
CCCCCCCCCCC[C@@H](C[C@H]1OC(=O)[C@H]1CCCCCC)OC(=O)[C@@H](CC(C)C)NC=O	31.6%	69%	77.6%		34%	53%	55.1%
C[C@@H]1CC[C@H]2[C@@H](C)C(O)O[C@@H]3O[C@]4(C)CC[C@@H]1[C@]32OO4 (stereo partly drawn)	32.3%	2.52% (active)	17.5%		8.03% (active)	18.3%	41.3%
CCOC(Cc1c(N)[nH]c(=S)[nH]c1=O)OCC	102%		105%	96.8%	103%	112%	113%
CCCCCCCCCCCCCCCCCc1nccn1CCO	70%	95%	61.3%			85.6%	55.4%
N#CCCN(CCO)c1ccccc1	91.7%		102%	93.6%	100%	110%	129%
C[n+]1c2ccccc2c(Nc2ccc(N3CCCCC3)cc2)c2[nH]c3ccccc3c21		-96.4% (active)	-90.8% (active)	-74.6% (active)	-98.7% (active)	-96.5% (active)	-96.1% (active)
CSC1=Nc2c(c(C)c(-c3ccccc3)n2CCCN2CCCCC2)C2=NC(=O)C[C@H](C)N12		26.3%	61.5%	13.9%	42.9%	2.35% (active)	60.7%
CCOC(=O)C1=C(COCCN)NC(C)=C(C(=O)OC)C1c1ccccc1Cl (stereo not drawn)	86.5%	68.7%	53.4%		45.9%	68.9%	3.32% (active)
Fc1ccc([C@@H]2CCNC[C@H]2COc2ccc3c(c2)OCO3)cc1	84.2%	46.5%	98.4%		49.8%	76.4%	-66.8% (active)
Cc1scc2c1N(C(=O)CN1CCN(C)CC1)c1ccccc1NC2=O	110%	110%	112%		111%	113%	103%
